{"source": "paper PMC11006913", "test_in_all_cases": "PBM; 200 nM protein, PBS", "settings_in_all_cases": "dsDNA, one strand shown", "key": {"VENTX [1]": {"target": "T1, VENTX (Homo sapiens, UniProt O95231 78-163, R121Q)", "T1 sequence": "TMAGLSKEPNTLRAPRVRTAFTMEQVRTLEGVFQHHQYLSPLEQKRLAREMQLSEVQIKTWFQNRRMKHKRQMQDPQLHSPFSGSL"}, "VENTX [2]": {"target": "T2, VENTX (Homo sapiens, UniProt O95231 78-163)", "T2 sequence": "T1 sequence with Q44R"}, "VENTX [3]": {"target": "T3, VENTX (Homo sapiens, UniProt O95231 78-163, Y115F)", "T3 sequence": "T1 sequence with Y38F, Q44R"}, "HOXB6 [4]": {"target": "HOXB6 (Homo sapiens, UniProt P17509 132-218, K202E)", "sequence (P17509 132-218 K202E)": "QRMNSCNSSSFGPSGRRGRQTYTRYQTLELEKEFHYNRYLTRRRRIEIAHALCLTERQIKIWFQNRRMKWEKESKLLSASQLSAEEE"}, "HOXB6 [5]": {"target": "HOXB6 (Homo sapiens, UniProt P17509 132-218)", "sequence (P17509 132-218)": "as the sequence (P17509 132-218 K202E) above, with E71K counted along it"}, "VAX1 [6]": {"target": "VAX1 (Homo sapiens, UniProt Q5SQQ9 86-172)", "sequence (Q5SQQ9 86-172)": "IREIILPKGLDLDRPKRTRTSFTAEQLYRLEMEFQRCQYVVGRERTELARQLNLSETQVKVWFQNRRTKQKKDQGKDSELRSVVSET"}, "VAX1 [7]": {"target": "VAX1 (Homo sapiens, UniProt Q5SQQ9 86-172, T142I)", "sequence (Q5SQQ9 86-172 T142I)": "as the sequence (Q5SQQ9 86-172) above, with T57I counted along it"}, "VAX1 [8]": {"target": "VAX1 (Homo sapiens, UniProt Q5SQQ9 86-172, K157R)", "sequence (Q5SQQ9 86-172 K157R)": "as the sequence (Q5SQQ9 86-172) above, with K72R counted along it"}, "NKX2-6 [9]": {"target": "T4, NKX2-6 (Homo sapiens, UniProt A6NCS4 118-204)", "T4 sequence": "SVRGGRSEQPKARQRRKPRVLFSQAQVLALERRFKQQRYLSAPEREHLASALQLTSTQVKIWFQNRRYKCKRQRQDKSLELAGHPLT"}, "NKX2-6 [10]": {"target": "T5, NKX2-6 (Homo sapiens, UniProt A6NCS4 118-204, F151L)", "T5 sequence": "T4 sequence with F34L"}, "ALX1 [11]": {"target": "ALX1 (Homo sapiens, UniProt Q15699 118-204, L144V)", "sequence (Q15699 118-204 L144V)": "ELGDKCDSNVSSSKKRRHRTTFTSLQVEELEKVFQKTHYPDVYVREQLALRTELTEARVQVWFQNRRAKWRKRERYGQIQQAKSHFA"}, "ALX1 [12]": {"target": "ALX1 (Homo sapiens, UniProt Q15699 118-204, L144R)", "sequence (Q15699 118-204 L144R)": "as the sequence (Q15699 118-204 L144V) above, with V27R counted along it"}, "ALX1 [13]": {"target": "ALX1 (Homo sapiens, UniProt Q15699 118-204)", "sequence (Q15699 118-204)": "as the sequence (Q15699 118-204 L144V) above, with V27L counted along it"}, "ALX3 [14]": {"target": "ALX3 (Homo sapiens, UniProt O95076 139-225, N203Q)", "sequence (O95076 139-225 N203Q)": "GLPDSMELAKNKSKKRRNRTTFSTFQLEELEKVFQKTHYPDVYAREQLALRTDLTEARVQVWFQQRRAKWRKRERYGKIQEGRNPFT"}, "ALX3 [15]": {"target": "ALX3 (Homo sapiens, UniProt O95076 139-225)", "sequence (O95076 139-225)": "as the sequence (O95076 139-225 N203Q) above, with Q65N counted along it"}, "ALX3 [16]": {"target": "ALX3 (Homo sapiens, UniProt O95076 139-225, L168Q)", "sequence (O95076 139-225 L168Q)": "as the sequence (O95076 139-225 N203Q) above, with L30Q, Q65N counted along it"}, "ALX3 [17]": {"target": "ALX3 (Homo sapiens, UniProt O95076 139-225, L168V)", "sequence (O95076 139-225 L168V)": "as the sequence (O95076 139-225 N203Q) above, with L30V, Q65N counted along it"}, "ALX3 [18]": {"target": "ALX3 (Homo sapiens, UniProt O95076 139-225, N203S)", "sequence (O95076 139-225 N203S)": "as the sequence (O95076 139-225 N203Q) above, with Q65S counted along it"}, "NKX2-6 [19]": {"target": "T6, NKX2-6 (Homo sapiens, UniProt A6NCS4 118-204, R150C)", "T6 sequence": "T4 sequence with R33C"}, "MSX2 [20]": {"target": "MSX2 (Homo sapiens, UniProt P35548 130-214, R199I)", "sequence (P35548 130-214 R199I)": "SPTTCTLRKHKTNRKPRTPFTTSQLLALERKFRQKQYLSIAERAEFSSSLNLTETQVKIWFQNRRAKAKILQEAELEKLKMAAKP"}, "MSX2 [21]": {"target": "MSX2 (Homo sapiens, UniProt P35548 130-214)", "sequence (P35548 130-214)": "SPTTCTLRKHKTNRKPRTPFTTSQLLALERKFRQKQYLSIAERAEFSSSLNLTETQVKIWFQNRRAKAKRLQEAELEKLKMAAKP"}, "MSX2 [22]": {"target": "MSX2 (Homo sapiens, UniProt P35548 130-214, F161Y)", "sequence (P35548 130-214 F161Y)": "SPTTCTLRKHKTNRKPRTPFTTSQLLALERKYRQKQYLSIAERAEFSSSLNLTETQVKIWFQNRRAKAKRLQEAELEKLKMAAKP"}}, "note": "Where a chain is given by its changes, count along the chain named.", "data": [{"sequence": "CAGAGGGC", "values": [{"measurement": "binding signal", "setting": "VENTX [1]", "result": "8.16 upbm affinity estimate (log intensity, higher = more binding, comparable within an allelic series)"}, {"measurement": "binding signal", "setting": "VENTX [2]", "result": "8.02 upbm affinity estimate (log intensity, higher = more binding, comparable within an allelic series)"}, {"measurement": "binding signal", "setting": "VENTX [3]", "result": "8.12 upbm affinity estimate (log intensity, higher = more binding, comparable within an allelic series)"}, {"measurement": "binding signal", "setting": "HOXB6 [4]", "result": "9.04 upbm affinity estimate (log intensity, higher = more binding, comparable within an allelic series)"}, {"measurement": "binding signal", "setting": "HOXB6 [5]", "result": "9.01 upbm affinity estimate (log intensity, higher = more binding, comparable within an allelic series)"}]}, {"sequence": "CGGGCGCA", "values": [{"measurement": "binding signal", "setting": "VENTX [1]", "result": "7.97 upbm affinity estimate (log intensity, higher = more binding, comparable within an allelic series)"}, {"measurement": "binding signal", "setting": "VENTX [2]", "result": "7.92 upbm affinity estimate (log intensity, higher = more binding, comparable within an allelic series)"}, {"measurement": "binding signal", "setting": "VENTX [3]", "result": "7.91 upbm affinity estimate (log intensity, higher = more binding, comparable within an allelic series)"}, {"measurement": "binding signal", "setting": "VAX1 [6]", "result": "6.81 upbm affinity estimate (log intensity, higher = more binding, comparable within an allelic series)"}, {"measurement": "binding signal", "setting": "VAX1 [7]", "result": "6.96 upbm affinity estimate (log intensity, higher = more binding, comparable within an allelic series)"}, {"measurement": "binding signal", "setting": "VAX1 [8]", "result": "6.94 upbm affinity estimate (log intensity, higher = more binding, comparable within an allelic series)"}]}, {"sequence": "ACGCCGCC", "values": [{"measurement": "binding signal", "setting": "VENTX [1]", "result": "8.33 upbm affinity estimate (log intensity, higher = more binding, comparable within an allelic series)"}, {"measurement": "binding signal", "setting": "VENTX [2]", "result": "8.43 upbm affinity estimate (log intensity, higher = more binding, comparable within an allelic series)"}, {"measurement": "binding signal", "setting": "VENTX [3]", "result": "8.35 upbm affinity estimate (log intensity, higher = more binding, comparable within an allelic series)"}, {"measurement": "binding signal", "setting": "NKX2-6 [9]", "result": "9.13 upbm affinity estimate (log intensity, higher = more binding, comparable within an allelic series)"}, {"measurement": "binding signal", "setting": "NKX2-6 [10]", "result": "9.22 upbm affinity estimate (log intensity, higher = more binding, comparable within an allelic series)"}]}, {"sequence": "GCCCCGGC", "values": [{"measurement": "binding signal", "setting": "VENTX [1]", "result": "8.07 upbm affinity estimate (log intensity, higher = more binding, comparable within an allelic series)"}, {"measurement": "binding signal", "setting": "VENTX [2]", "result": "7.98 upbm affinity estimate (log intensity, higher = more binding, comparable within an allelic series)"}, {"measurement": "binding signal", "setting": "VENTX [3]", "result": "7.96 upbm affinity estimate (log intensity, higher = more binding, comparable within an allelic series)"}, {"measurement": "binding signal", "setting": "ALX1 [11]", "result": "6.69 upbm affinity estimate (log intensity, higher = more binding, comparable within an allelic series)"}, {"measurement": "binding signal", "setting": "ALX1 [12]", "result": "6.67 upbm affinity estimate (log intensity, higher = more binding, comparable within an allelic series)"}, {"measurement": "binding signal", "setting": "ALX1 [13]", "result": "6.32 upbm affinity estimate (log intensity, higher = more binding, comparable within an allelic series)"}]}, {"sequence": "CAGGGGGG", "values": [{"measurement": "binding signal", "setting": "VENTX [1]", "result": "8.13 upbm affinity estimate (log intensity, higher = more binding, comparable within an allelic series)"}, {"measurement": "binding signal", "setting": "VENTX [2]", "result": "8.11 upbm affinity estimate (log intensity, higher = more binding, comparable within an allelic series)"}, {"measurement": "binding signal", "setting": "VENTX [3]", "result": "8.09 upbm affinity estimate (log intensity, higher = more binding, comparable within an allelic series)"}, {"measurement": "binding signal", "setting": "ALX3 [14]", "result": "7.62 upbm affinity estimate (log intensity, higher = more binding, comparable within an allelic series)"}, {"measurement": "binding signal", "setting": "ALX3 [15]", "result": "7.33 upbm affinity estimate (log intensity, higher = more binding, comparable within an allelic series)"}, {"measurement": "binding signal", "setting": "ALX3 [16]", "result": "7.58 upbm affinity estimate (log intensity, higher = more binding, comparable within an allelic series)"}, {"measurement": "binding signal", "setting": "ALX3 [17]", "result": "7.5 upbm affinity estimate (log intensity, higher = more binding, comparable within an allelic series)"}, {"measurement": "binding signal", "setting": "ALX3 [18]", "result": "7.6 upbm affinity estimate (log intensity, higher = more binding, comparable within an allelic series)"}]}, {"sequence": "CGGGTCGC", "values": [{"measurement": "binding signal", "setting": "VENTX [1]", "result": "8.13 upbm affinity estimate (log intensity, higher = more binding, comparable within an allelic series)"}, {"measurement": "binding signal", "setting": "VENTX [2]", "result": "8.41 upbm affinity estimate (log intensity, higher = more binding, comparable within an allelic series)"}, {"measurement": "binding signal", "setting": "VENTX [3]", "result": "8.28 upbm affinity estimate (log intensity, higher = more binding, comparable within an allelic series)"}, {"measurement": "binding signal", "setting": "NKX2-6 [19]", "result": "9.33 upbm affinity estimate (log intensity, higher = more binding, comparable within an allelic series)"}, {"measurement": "binding signal", "setting": "MSX2 [20]", "result": "9.47 upbm affinity estimate (log intensity, higher = more binding, comparable within an allelic series)"}, {"measurement": "binding signal", "setting": "MSX2 [21]", "result": "9.59 upbm affinity estimate (log intensity, higher = more binding, comparable within an allelic series)"}, {"measurement": "binding signal", "setting": "MSX2 [22]", "result": "9.55 upbm affinity estimate (log intensity, higher = more binding, comparable within an allelic series)"}]}, {"sequence": "CCCGACCG", "values": [{"measurement": "binding signal", "setting": "VENTX [1]", "result": "8.21 upbm affinity estimate (log intensity, higher = more binding, comparable within an allelic series)"}, {"measurement": "binding signal", "setting": "VENTX [2]", "result": "8.16 upbm affinity estimate (log intensity, higher = more binding, comparable within an allelic series)"}, {"measurement": "binding signal", "setting": "VENTX [3]", "result": "8.1 upbm affinity estimate (log intensity, higher = more binding, comparable within an allelic series)"}, {"measurement": "binding signal", "setting": "NKX2-6 [19]", "result": "9.21 upbm affinity estimate (log intensity, higher = more binding, comparable within an allelic series)"}, {"measurement": "binding signal", "setting": "ALX3 [14]", "result": "7.73 upbm affinity estimate (log intensity, higher = more binding, comparable within an allelic series)"}, {"measurement": "binding signal", "setting": "ALX3 [15]", "result": "7.81 upbm affinity estimate (log intensity, higher = more binding, comparable within an allelic series)"}, {"measurement": "binding signal", "setting": "ALX3 [16]", "result": "7.73 upbm affinity estimate (log intensity, higher = more binding, comparable within an allelic series)"}, {"measurement": "binding signal", "setting": "ALX3 [17]", "result": "7.72 upbm affinity estimate (log intensity, higher = more binding, comparable within an allelic series)"}, {"measurement": "binding signal", "setting": "ALX3 [18]", "result": "7.76 upbm affinity estimate (log intensity, higher = more binding, comparable within an allelic series)"}]}]}
